Experimental findings from PubChem BioAssay (NCATS) are described below.

SMILES strings stand for the structures.

The test in a line: qHTS drug screen for cell cycle checkpoint inhibitors in PARPi-resistant BRCA-mutant ovarian cancer cell lines. (AID 1963452). The note with it: PEO1/OlaR viability, CellTiter-Glo luminescence, 96 h; measured here: PEO4 Z-AUC; stronger effect = lower value. In a few lines:
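PEO1, PEO4 and PEO1/OlaR ovarian cancer cells, 600 per well, exposed 96 h at 37C to a dilution series. Viability read by CellTiter-Glo luminescence, normalized to DMSO and empty wells; activity summarized as Z-AUC.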
For orientation: In qHTS, concentration-response curves come from the screen itself.
For the molecule `Nc1ncnc2c1c(COc1cccc(Cl)c1)nn2C1CCOCC1`, the Z-AUC is -0.767.

With `O=C(/C=C/C=C/c1ccc2c(c1)OCO2)N1CCCCC1`, the Z-AUC was found to be 2.18.

In the case of `N#Cc1cccc(-c2c[nH]c3ncnc(N4CCOCC4)c23)c1`, the Z-AUC turned out to be 0.859.

Turning to `Nc1ncnc2c1C(=O)N(c1ccc(C3CCC(CC(=O)O)CC3)cc1)CCO2` (configuration not stated), the Z-AUC stood at 0.138.

Turning to `COc1ccc2[nH]c(S(=O)Cc3ncc(C)c(OC)c3C)nc2c1` (configuration not stated), the Z-AUC was 1.24.

In the case of `CNc1nc(C)nc(N[C@H]2CCC[C@@H](C(=O)NCc3ccc(C#N)cc3C(F)(F)F)C2)n1`, the Z-AUC was found to be 1.22.

As for `Cc1ncc(Cl)cc1NCc1ccc(C(=O)NC(CC2CCCC2)C(=O)NC2CC2)s1` (configuration not stated), the Z-AUC was 0.18.

`O=C1NC(=O)/C(=C/c2cccc(C(F)(F)F)c2)S1`: the Z-AUC was 0.0196.

As for `CCCCOc1nc(N)c2c(n1)N(Cc1cccc(CN3CCCC3)c1)CC(=O)N2`, the Z-AUC is -0.664.

Consider `Cc1ncc(NC(=O)c2ccc(CN3CCN(C)CC3)c(C(F)(F)F)c2)cc1Nc1nccc(-c2cccnc2)n1`, for which the Z-AUC is -0.0456.

For `CCC(CC)CC1(C(=O)Nc2ccccc2SC(=O)C(C)C)CCCCC1`, the Z-AUC is -0.923.

Regarding `Cc1nc(-c2cccnc2)sc1C(=O)Nc1ccccc1-c1cn2c(CN3CCOCC3)csc2n1`, the Z-AUC amounted to 0.19.

Consider `N#Cc1ccc(C2CCCc3cncn32)cc1` (configuration not stated), for which the Z-AUC was determined as 0.567.

Turning to `Cc1noc2c1-c1ccccc1C(c1ccc(Cl)cc1)=N[C@H]2CC(N)=O`, the Z-AUC was -0.463.

With `C[C@@H]1O[C@@H](O[C@@H]2\C=C/C=C\C=C/C=C\C[C@H](C)OC(=O)/C=C\[C@H]3O[C@@H]3C[C@H](O)C[C@]3(O)C[C@@H](O)[C@@H](C(=O)O)[C@H](C2)O3)[C@H](O)[C@H](N)[C@@H]1O`, the Z-AUC is 1.97.

On to `N#CN1CCC[C@@H](n2nc(-c3ccc(Oc4ccc(F)cc4F)cc3)c(C(N)=O)c2N)C1`, for which the Z-AUC is 0.537.

Take `O=C(O)CC1CCC(c2ccc(-c3ccc(Nc4ccc(C(F)(F)F)nc4)cn3)cc2)CC1` (configuration not stated): the Z-AUC is -0.671.

With `COCCCc1sc(-c2ccccc2)nc1C(=O)Nc1ccccc1-c1nc2cc(CN3CCCC3)cnc2s1`, the Z-AUC amounted to 0.43.

Take `Cc1cccc(-c2nn3c(c2-c2ccnc4ccc(C(N)=O)cc24)CCC3)n1`: the Z-AUC is 0.508.

As for `CC(C)[C@](O)(c1ccc2cc(OC(F)F)c(OC(F)F)cc2c1)c1cn[nH]n1`, the Z-AUC is -0.604.

For the molecule `C=C1C[C@@]2(O)O[C@@]3(C[C@H]2C(C)C)[C@@H](C)CC[C@@H]13`, the Z-AUC was -0.147.

Turning to `O=C(COCC(=O)N1CCN(C(c2ccccc2)c2ccccc2)CC1)Nc1ccc(Cl)cc1C(=O)O`, the Z-AUC was 1.34.

Turning to `Cn1cc(-c2c[nH]c3ncnc(N4CCOCC4)c23)cn1`, the Z-AUC was found to be 1.56.

For the molecule `CC(C)N(CCCNC(=O)Nc1ccc(C(C)(C)C)cc1)C[C@H]1O[C@@H](n2ccc3c(N)ncnc32)[C@H](O)[C@@H]1O`, the Z-AUC is -0.377.

`Cc1ccccc1-n1nc(-c2c(-c3ccc(F)cc3)nn3c2NC[C@@H](CO)C3)ccc1=O`: the Z-AUC stood at 0.209.

Take `Cc1c(F)cc(C(=O)NC2CC2)cc1-c1ccc(C(=O)NCC(C)(C)C)cn1`: the Z-AUC was 0.681.

Consider `COc1cccc2c1c(O)c(C(=O)N(C)c1ccc(C(F)(F)F)cc1)c(=O)n2C`, for which the Z-AUC worked out at 0.643.
